The values that follow come from ChEMBL document CHEMBL3988442, “University of Dundee, Small-Polar-MMV Screening Library” (2021).

For some assays here: Potency and affinity values are given separately.

Parameters in all cases: scale not given: direction of the effect not stated beside the values
The target of experiment [1] is Protein translocase subunit SecA (Escherichia coli (strain K12)) (UniProt P10408). In words: Assay to Identify E. coli SecA ATPase Inhibitors. In kind it is functional. The conditions noted are these: 30 µM.
Protein translocase subunit SecA (Escherichia coli (strain K12)), sequence (P10408 whole entry): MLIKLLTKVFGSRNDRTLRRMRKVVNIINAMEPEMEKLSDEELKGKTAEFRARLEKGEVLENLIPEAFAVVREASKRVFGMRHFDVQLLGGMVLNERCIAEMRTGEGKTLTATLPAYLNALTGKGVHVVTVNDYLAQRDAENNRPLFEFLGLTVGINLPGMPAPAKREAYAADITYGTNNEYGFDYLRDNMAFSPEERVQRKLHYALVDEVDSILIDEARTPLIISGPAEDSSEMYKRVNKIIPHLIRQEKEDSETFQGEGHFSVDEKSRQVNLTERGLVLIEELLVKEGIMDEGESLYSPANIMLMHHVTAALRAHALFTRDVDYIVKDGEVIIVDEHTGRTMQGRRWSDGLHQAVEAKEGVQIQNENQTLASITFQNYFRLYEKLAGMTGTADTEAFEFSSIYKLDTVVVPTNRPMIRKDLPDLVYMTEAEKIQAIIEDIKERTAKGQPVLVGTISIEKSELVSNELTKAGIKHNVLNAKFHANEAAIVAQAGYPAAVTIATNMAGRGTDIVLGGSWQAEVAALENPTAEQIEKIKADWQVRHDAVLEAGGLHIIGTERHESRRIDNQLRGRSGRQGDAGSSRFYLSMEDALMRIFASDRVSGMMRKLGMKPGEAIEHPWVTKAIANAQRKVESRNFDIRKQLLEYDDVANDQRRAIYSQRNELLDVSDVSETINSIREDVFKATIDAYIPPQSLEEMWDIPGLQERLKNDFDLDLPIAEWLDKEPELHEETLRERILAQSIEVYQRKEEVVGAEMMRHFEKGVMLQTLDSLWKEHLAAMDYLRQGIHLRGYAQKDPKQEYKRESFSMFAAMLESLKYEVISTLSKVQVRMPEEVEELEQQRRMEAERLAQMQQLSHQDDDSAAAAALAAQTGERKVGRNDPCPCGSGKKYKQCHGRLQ
Experiment [2] deals with T1, Ubiquitin-activating enzyme e1, putative (Leishmania donovani (strain BPK282A1)) (UniProt E9BSI1).
T1 sequence (whole entry): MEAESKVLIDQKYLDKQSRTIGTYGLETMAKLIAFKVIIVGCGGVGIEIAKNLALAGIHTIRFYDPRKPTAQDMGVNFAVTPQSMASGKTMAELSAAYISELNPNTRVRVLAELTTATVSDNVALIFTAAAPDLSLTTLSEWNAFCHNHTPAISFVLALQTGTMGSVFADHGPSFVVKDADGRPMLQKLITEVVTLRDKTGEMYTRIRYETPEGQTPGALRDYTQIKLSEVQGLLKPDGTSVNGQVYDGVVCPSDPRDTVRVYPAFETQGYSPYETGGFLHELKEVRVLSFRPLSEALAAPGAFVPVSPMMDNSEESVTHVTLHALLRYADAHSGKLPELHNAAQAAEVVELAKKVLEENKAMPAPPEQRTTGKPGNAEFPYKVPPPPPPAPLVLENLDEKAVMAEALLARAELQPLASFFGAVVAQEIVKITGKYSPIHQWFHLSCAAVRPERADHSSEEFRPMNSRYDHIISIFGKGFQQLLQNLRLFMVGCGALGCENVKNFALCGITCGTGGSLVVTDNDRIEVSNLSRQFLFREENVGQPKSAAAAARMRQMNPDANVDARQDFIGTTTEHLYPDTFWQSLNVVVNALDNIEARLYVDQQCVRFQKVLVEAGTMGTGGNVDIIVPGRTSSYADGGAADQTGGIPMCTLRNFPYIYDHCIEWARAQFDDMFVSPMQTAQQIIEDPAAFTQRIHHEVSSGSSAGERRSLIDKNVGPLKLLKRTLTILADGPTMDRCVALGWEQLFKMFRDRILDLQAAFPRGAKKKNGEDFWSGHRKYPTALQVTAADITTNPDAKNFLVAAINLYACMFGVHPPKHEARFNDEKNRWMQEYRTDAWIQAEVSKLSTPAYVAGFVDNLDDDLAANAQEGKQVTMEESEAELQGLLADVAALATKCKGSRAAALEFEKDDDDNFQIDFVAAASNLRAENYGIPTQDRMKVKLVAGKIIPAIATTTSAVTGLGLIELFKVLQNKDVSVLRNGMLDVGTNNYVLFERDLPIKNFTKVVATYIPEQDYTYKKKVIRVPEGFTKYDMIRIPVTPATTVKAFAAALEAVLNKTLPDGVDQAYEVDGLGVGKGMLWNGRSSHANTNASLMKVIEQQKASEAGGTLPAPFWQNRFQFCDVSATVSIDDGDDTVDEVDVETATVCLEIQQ
In words: Leishmania donovani Ubiquitin Activating Enzyme (LdE1). In kind it is functional. To be noted: 30 µM.

Experiment [3] has as its target Sialic acid-binding Ig-like lectin 9 (Homo sapiens) (UniProt Q9Y336). In words: Hs-Siglec9 ALPHAscreen SOP 20170721. The conditions noted are these: 10 µM. On the technique in general: Bead proximity is the source of the signal in Alpha formats.
A further experiment deals with Trypanosoma cruzi. Kind of experiment: Trypanosoma cruzi phosphomannomutase and mannose-1-phosphate guanylyltransferase assay. The experiment is classed as functional. To be noted: 10 µM.
In experiment [4] the target is T2, Arginase-2, mitochondrial (Homo sapiens) (UniProt P78540).
T2 sequence (whole entry): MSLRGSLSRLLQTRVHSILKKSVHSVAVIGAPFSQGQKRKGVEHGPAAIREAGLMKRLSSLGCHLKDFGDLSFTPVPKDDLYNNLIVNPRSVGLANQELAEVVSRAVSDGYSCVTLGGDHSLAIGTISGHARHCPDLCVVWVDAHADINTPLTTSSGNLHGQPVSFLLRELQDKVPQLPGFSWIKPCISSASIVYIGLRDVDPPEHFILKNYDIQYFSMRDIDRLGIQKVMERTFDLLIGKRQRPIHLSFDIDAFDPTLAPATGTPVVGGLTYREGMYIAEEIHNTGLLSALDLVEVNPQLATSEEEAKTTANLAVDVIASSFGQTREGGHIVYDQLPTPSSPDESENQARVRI
Kind of experiment: in vitro enzyme assay to detect the production of urea directly proportional to the activity of Arginase II. Note: in the data most compounds retested in dose-response had high values. The experiment is classed as functional. The conditions noted are these: 33.3 µM.

The target in experiment [5] is T3, Proteasome subunit beta (Trypanosoma cruzi) (UniProt O96673).
T3 sequence (whole entry): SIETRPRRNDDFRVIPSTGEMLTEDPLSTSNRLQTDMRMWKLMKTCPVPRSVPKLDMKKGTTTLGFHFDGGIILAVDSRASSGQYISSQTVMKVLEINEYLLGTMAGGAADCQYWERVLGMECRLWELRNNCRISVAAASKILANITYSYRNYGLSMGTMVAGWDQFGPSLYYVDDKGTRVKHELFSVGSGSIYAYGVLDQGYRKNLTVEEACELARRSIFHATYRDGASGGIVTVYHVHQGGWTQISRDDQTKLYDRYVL
Kind of experiment: Trypanosoma cruzi proteasome chymotrypsin-like activity (TcProtChymo) assay. Note: in the data most compounds retested in dose-response had high values. The experiment is classed as functional. The conditions noted are these: 9.37 µM.

The next experiment is filed under the species Homo sapiens. Kind of experiment: To identify inhibition of the IFN signalling (Jak-Stat) pathway via expression of an eGFP reporter gene under the control of an IFN-stimulated response element (ISRE) containing MxA promoter. The experiment is classed as functional. To be noted: 30 µM. In general terms: A reporter such as luciferase makes a cellular process visible.

For experiment [6], the target named is T4, Tyrosyl-tRNA synthetase, putative (Trypanosoma cruzi (strain CL Brener)) (UniProt Q4DSP6).
T4 sequence (whole entry): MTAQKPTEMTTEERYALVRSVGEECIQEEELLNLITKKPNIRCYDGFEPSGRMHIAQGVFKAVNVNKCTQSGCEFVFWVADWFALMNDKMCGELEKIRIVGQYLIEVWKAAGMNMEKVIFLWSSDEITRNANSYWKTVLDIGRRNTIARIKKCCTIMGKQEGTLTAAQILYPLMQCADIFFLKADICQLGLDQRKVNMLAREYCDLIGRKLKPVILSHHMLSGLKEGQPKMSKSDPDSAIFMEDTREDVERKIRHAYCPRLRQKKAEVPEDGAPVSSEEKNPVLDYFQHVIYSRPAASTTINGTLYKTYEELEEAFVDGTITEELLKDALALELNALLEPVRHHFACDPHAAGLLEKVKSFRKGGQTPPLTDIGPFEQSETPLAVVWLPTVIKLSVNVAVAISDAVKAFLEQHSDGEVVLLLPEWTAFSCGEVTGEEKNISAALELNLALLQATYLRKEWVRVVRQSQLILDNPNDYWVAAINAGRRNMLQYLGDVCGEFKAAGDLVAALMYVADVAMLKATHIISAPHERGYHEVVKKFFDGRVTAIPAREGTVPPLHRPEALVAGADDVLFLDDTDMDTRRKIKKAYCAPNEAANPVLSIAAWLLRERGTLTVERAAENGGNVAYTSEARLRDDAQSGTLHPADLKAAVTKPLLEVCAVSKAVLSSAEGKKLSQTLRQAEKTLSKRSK
In words: Trypanosoma cruzi tyrosyl tRNA synthetase (TcYRS) _High Tyrosine SOP. Note: in the data most compounds retested in dose-response had high values. In kind it is functional. To be noted: 30 µM.

Experiment [7] addresses T4, Tyrosyl-tRNA synthetase, putative (Trypanosoma cruzi (strain CL Brener)). Kind of experiment: Trypanosoma cruzi tyrosyl tRNA synthetase (TcYRS) SOP. The experiment is classed as functional. To be noted: 30 µM.
The target of experiment [8] is Chromo domain-containing protein 1 (Saccharomyces cerevisiae (strain ATCC 204508 / S288c) (Baker's yeast)) (UniProt P32657). In words: ScCHD-1 Enzyme Inhibition Assay. Note: in the data most compounds retested in dose-response had high values. The experiment is classed as functional. To be noted: 30 µM.
Chromo domain-containing protein 1 (Saccharomyces cerevisiae (strain ATCC 204508 / S288c) (Baker's yeast)), sequence (P32657 whole entry, the tested form may be a part): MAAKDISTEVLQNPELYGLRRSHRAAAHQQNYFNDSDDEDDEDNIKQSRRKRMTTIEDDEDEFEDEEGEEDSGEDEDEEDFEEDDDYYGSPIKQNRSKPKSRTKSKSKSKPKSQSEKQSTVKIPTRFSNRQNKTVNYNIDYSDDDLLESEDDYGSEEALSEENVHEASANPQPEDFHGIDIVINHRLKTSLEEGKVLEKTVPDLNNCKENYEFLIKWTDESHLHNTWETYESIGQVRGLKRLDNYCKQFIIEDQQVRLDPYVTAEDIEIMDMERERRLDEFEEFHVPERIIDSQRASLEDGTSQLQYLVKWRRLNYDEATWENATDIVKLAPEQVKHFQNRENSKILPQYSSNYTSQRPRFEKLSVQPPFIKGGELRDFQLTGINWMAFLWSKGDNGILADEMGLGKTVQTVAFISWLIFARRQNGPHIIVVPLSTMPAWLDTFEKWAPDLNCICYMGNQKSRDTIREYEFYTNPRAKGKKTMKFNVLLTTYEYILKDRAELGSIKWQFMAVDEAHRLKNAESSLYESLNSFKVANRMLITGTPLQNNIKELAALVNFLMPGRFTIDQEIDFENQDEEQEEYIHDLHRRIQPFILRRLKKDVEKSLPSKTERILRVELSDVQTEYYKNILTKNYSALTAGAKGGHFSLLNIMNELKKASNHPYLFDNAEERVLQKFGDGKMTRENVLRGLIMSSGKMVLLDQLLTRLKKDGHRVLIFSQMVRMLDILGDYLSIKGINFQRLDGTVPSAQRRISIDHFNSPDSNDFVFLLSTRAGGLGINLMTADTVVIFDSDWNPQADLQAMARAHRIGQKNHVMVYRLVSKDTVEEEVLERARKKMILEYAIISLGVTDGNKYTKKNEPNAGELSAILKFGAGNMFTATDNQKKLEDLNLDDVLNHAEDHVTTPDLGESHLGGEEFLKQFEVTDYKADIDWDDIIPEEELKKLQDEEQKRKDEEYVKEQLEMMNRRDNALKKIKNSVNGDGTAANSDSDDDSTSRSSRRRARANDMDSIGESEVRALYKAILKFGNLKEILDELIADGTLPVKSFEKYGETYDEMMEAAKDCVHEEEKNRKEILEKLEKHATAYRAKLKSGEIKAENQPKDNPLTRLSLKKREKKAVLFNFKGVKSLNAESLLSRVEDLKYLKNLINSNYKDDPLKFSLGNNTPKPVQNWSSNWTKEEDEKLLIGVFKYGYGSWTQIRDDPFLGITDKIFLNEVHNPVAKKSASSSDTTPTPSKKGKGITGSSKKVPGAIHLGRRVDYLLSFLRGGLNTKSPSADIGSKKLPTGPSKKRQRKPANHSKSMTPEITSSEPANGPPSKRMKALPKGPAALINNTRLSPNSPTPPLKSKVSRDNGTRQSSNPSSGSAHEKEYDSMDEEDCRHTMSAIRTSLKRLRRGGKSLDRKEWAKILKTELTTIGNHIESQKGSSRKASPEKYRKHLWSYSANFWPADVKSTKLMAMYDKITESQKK

Sialic acid-binding Ig-like lectin 9 (Homo sapiens), sequence (Q9Y336 whole entry): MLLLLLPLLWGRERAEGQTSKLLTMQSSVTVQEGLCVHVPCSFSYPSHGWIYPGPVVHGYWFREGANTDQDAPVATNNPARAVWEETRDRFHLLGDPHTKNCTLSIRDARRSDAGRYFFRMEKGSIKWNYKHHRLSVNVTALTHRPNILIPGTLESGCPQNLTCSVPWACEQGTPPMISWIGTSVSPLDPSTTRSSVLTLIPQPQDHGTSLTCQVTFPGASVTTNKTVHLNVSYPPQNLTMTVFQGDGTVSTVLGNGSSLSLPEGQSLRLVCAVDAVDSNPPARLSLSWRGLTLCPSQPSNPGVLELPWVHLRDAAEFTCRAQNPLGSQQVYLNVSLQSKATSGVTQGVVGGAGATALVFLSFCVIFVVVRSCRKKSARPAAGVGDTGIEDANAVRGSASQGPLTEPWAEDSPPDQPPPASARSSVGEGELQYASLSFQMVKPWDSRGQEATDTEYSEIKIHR

Regarding `Nc1nc2nc(C3CCCN(C(=O)c4cscn4)C3)ccc2s1` (stereo not given), the Percent Effect in [1] is 0.0997%; in experiment [2] it was 22.7%; in experiment [3], -9.01%; in the experiment with Trypanosoma cruzi, 3.55%; in experiment [4], -9.29%; in [5], 19.1%. Also, the Percent Effect in the experiment filed under Homo sapiens is 25.7%; in [6] it was 0%; in [7], 7.5%; in [8], -22.1%.

Take `CCC1CN(C(=O)c2ccccc2N2CCCC2)CCN1C(C)C` (stereo not given): the Percent Effect in [1] is -7.26%; in [2], 5.41%; in experiment [3], -0.153%; with Trypanosoma cruzi, -4.75%; in experiment [4], -5.94%; in experiment [5], 5.31%. The Percent Effect in the experiment listed under Homo sapiens was -3.97%; in [6], 3.72%; in experiment [7] it was -7.32%; in [8] it was -5.34%.

As to `CCc1ncc2c(n1)CN(CC(=O)Nc1ccc(Cl)cn1)CC2`, the Percent Effect in experiment [1] is -4.26%; in experiment [2], -2.67%; in experiment [3] it was 4.13%; in the experiment with Trypanosoma cruzi, 1.21%; in experiment [4], 2.66%; in experiment [5], 4.83%. Also, the Percent Effect in the experiment filed under Homo sapiens was 4.95%; in experiment [6], 8.95%; in experiment [7] it was 7.69%; in [8], -9.89%.

`CCn1nc2c(cc1=O)CN(Cc1nc(-c3ccsc3)no1)CC2`: the Percent Effect was -2.79% in experiment [1]; 0% in experiment [2]; 3.78% in experiment [3]; -0.282% in the experiment with Trypanosoma cruzi; 6.56% in experiment [4]; 4.18% in experiment [5]. For the same compound, the Percent Effect is 27.8% in the experiment filed under Homo sapiens, 4.31% in experiment [6], 6.02% in experiment [7] and -6.49% in [8].

For the compound `Cn1ccnc1CN1CCCC1c1noc(C2CC2)n1` (stereo not given), the Percent Effect is -1.78% in experiment [1]; 0% in [2]; -0.931% in [3]; 0% in the experiment with Trypanosoma cruzi; 1.33% in [4]; 6.19% in experiment [5]. The Percent Effect in the experiment filed under Homo sapiens is -3.87%; in experiment [6], 5.79%; in experiment [7], 10.3%; in experiment [8] it was -4.32%.

With `COCCN1C[C@@H]2CN(C(=O)[C@H]3CCCO3)C[C@@H]2C1=O`, the Percent Effect in [1] is 0.0627%; in [2], 16.9%; in [3], -1.76%; in the experiment on Trypanosoma cruzi, -6.38%; in [4] it was 3.65%; in [5], 24.5%. In addition, the Percent Effect in the experiment listed under Homo sapiens is 7.75%; in [6] it was 7.73%; in [7] it was 12.5%; in experiment [8], -7.63%.

As to `CN(CC(=O)N1CCCN(Cc2cscn2)CC1)c1cnccn1`, the Percent Effect is 0.471% in experiment [1]; -18.2% in experiment [2]; 7.79% in experiment [3]; -4.29% in the experiment on Trypanosoma cruzi; -3.07% in [4]; 0.351% in experiment [5]. Further, the Percent Effect in the experiment listed under Homo sapiens is 9.75%; in experiment [6], 0%; in experiment [7] it was 4.71%; in experiment [8] it was 5.41%.

`Cc1noc(C)c1CC(=O)OCC(=O)N1CCc2sccc2C1`: the Percent Effect in experiment [1] is -3.42%; in experiment [2], 18.7%; in experiment [3], 0.304%; in the experiment on Trypanosoma cruzi, 0.201%; in experiment [4], -3.99%; in experiment [5], 14.3%. In addition, the Percent Effect in the experiment listed under Homo sapiens was 12.1%; in experiment [6] it was 6.84%; in experiment [7], 23.1%; in experiment [8], -8.07%.

Turning to `Cc1csc2ncc(-c3ccnc(N4CCCC[C@@H]4CO)n3)c(=O)n12`, the Percent Effect in experiment [1] was -2.72%; in experiment [2] it was -16%; in [3], -2.59%; with Trypanosoma cruzi, -2.41%; in experiment [4], 0%; in [5] it was 7.72%. In addition, the Percent Effect was 19.8% in the experiment listed under Homo sapiens, -3.68% in experiment [6], -12.8% in experiment [7] and -17.9% in experiment [8].

In the case of `O=C(c1ccc(OCC2CC2)nc1)N1CCCC(n2cncn2)C1` (stereo not given), the Percent Effect is -1.42% in [1]; 10.3% in [2]; -4.65% in [3]; -3.1% in the experiment on Trypanosoma cruzi; 7.79% in experiment [4]; 9.13% in experiment [5]. Further, the Percent Effect is 19.1% in the experiment filed under Homo sapiens, 5.26% in experiment [6], 13.2% in experiment [7] and -4.21% in experiment [8].

As for `Cc1cc(C(=O)NC2CCc3nc(C)cn3C2)[nH]n1` (stereo not given), the Percent Effect was -3.96% in [1]; 2.67% in experiment [2]; 4.26% in [3]; -0.803% with Trypanosoma cruzi; 1.77% in experiment [4]; 5.68% in experiment [5]. Also, the Percent Effect in the experiment filed under Homo sapiens is 3.16%; in [6], 3.68%; in experiment [7], 5.13%; in [8], -7.74%.
